Laboratory results: PMC12864922, “TDP-43 directly inhibits mRNA accumulation in neurites through modulation of mRNA stability”
Over roughly 9,900 sequences, “r (bound/input frequency ratio)” has its median near 0.7; the highest 2% begin near 6.5. Only a selection was taken, and the highest values are over-represented in it overall.

B1: ENSMUSG00000029636.13|Wasf3 (ssRNA)
RNA: GGGAGUUCUACAGUCCGACGAUCGCUUCGAUAUCCGCAUGCUAGUUUGAUGAGAAUGACUGGUCUGACUGAGGCACAAGGGCCAGGCGACCAGUGGACAGCCAGGGCCCCAUAUGCAAGUGUGUUAGGAGCUCCUGUGCUCUCUGCACCCUCACAGUGGUAUUUCCCUGUAGCUUUAGUCCCUUUUGUAUUAACAGUGUGAUUUGCUUCUGCACAUCCUUCUGGAUUUGUUGAGUAUUUACUGUGUAAUACUUAAGUGCCACAGAACACAGCACACCGUGCUGCACACCAGGAAACUCGCAGUCUCUUGCGGUCGCACUAGUGUGGAAUUCUCGGGUGUCAAGG
B2: ENSMUSG00000061578.1299|Ksr2 (ssRNA)
RNA: GGGAGUUCUACAGUCCGACGAUCGCUUCGAUAUCCGCAUGCUACGUGUUGCUGGGUCCCAGGGGAUUGGCUGUAGUUAAUUAAAAGCACCUGUCUCUGUCAUCUCUGCACCCAACUGAAUCUCCCACCCUCAAGUGUACCUCUCAGGAUAUCCCCAGGCACACGAAGAUGGAAUGGAAAGCCAGUGGGUAUCUCCCACCCACUUAGAUGCUGAUGGCCUGGGACUAUAAACAGGGACAGUUGGGUCUCCUAAGGAAUAGCUUCCAGGUCCAGGAUGCUGGCAUCUCCCAGAGAGAACUCCAUCCUCUUGCGGUCGCACUAGUGUGGAAUUCUCGGGUGUCAAGG
B3: ENSMUSG00000090935.112|Synj2bp (ssRNA)
RNA: GGGAGUUCUACAGUCCGACGAUCGCUUCGAUAUCCGCAUGCUAGUUCCUGUAGCUAUGGUGCUGCUACCAGUGUUUGCCCUCACCAUGGUAGCAGUUUGGGCCUUCGUGAGAUACCGAAAGCAGCUUUGAAAUGCUUGCUGUCUUCCAGUGUGUCCAAUGAACUCUCUCUCUCACUCACCAUCUCUGACAUCCUCCCAUAUUCUUUCUCCUCCACAUAGCCAAUACAAGAUUUAAAGUGACUGCUUAUCACCCAAAACCCUGCUAUUCAAAAUCUCCUAUUCUAAUGGAAGAGUACAGGGGUUCUCUUGCGGUCGCACUAGUGUGGAAUUCUCGGGUGUCAAGG
B4: ENSMUSG00000034801.219|Sos2|230:238 (ssRNA)
RNA: GGGAGUUCUACAGUCCGACGAUCGCUUCGAUAUCCGCAUGCUAUCUGCUAUUUGACUAAUUUGUAAGUCUGGAACAAAAGUGUCUUAUGGCAUAAGAACCAACUGCCAUUGUCAAACCUAUUAACUGUCUUUAAUCUCGUGUUAACUGAAAUUUUUGAAAAGUUUUUCCAGAUUAGUAAUAUUUAAACAGAAAAUACUUUAAAAAGCUUUAUUAAAUUUUUUAAUCAGGAUAAAGCUUUGCCAUUUGGAUACUAUCAUUCAAAGUGAUCAAGCAUACAUACUUAUGCUGAUAGUGCAGUAGCACUCUUGCGGUCGCACUAGUGUGGAAUUCUCGGGUGUCAAGG
B5: ENSMUSG00000028439.106|Fam219a|156:160 (ssRNA)
RNA: GGGAGUUCUACAGUCCGACGAUCGCUUCGAUAUCCGCAUGCUACCCUCAUCUCCAGAUGGGAAGCCUGGCAGCGCUGUCCAAAGGGAUACUGUCUCUCCAUUAGAUAACUCCUUCCACUGUCUCCCUCCCCCGCUUUCUUACUUUCUGAGGGUUGGGAAGGUAAGAUGGGCCUUAGAGAGAAGCCAGGUUUGGGGAUGCAUACACCUGUUCUCACCGGUCUCUAACCAGUGCAUCUGUCUCUCUGCCUCAUCCCCACACCGCCCUGCCACCCCCAGUCUUCUGUCUAUUGGUUCCAGGCUGGACUCUUGCGGUCGCACUAGUGUGGAAUUCUCGGGUGUCAAGG
B6: ENSMUSG00000061578.55|Ksr2 (ssRNA)
RNA: GGGAGUUCUACAGUCCGACGAUCGCUUCGAUAUCCGCAUGCUACACGCUGGACCAGUGUGUGCGCAUGUGUCUACACAUGGACAGGGCCAACUGCUAUCCUUCUGCCUGGACGAGCCAGCUGUGGAGUGUCCCAGCUGUGCUAUCCUGGAACACAGAACCAGGAUGGAACCAGAAACAAUACACCUGCUCCGUUGUCAAGGCUUCUAGGCCAAGGUCAGGGUAGGGAGGUGGGGUGGGUUAAACUUGCAAACAUCUGAUUUUAGAGGUCCCAUUCCAAGAUGGAAGUCACCGGUUGCCGCUGACUCUUGCGGUCGCACUAGUGUGGAAUUCUCGGGUGUCAAGG
B7: ENSMUSG00000031028.274|Tub (ssRNA)
RNA: GGGAGUUCUACAGUCCGACGAUCGCUUCGAUAUCCGCAUGCUAAAAAAGUAGAGUCAUGUAGAGUCAUGCUUUGAAUAUGUGGGUCAUGCUUUAGAUAUGAAGAGGCUAUGCAGGUAAGGAGGCUGGAUUGAUGUAAAUGGAAGUAGUACUUUAAGAAAGCUCUAGAUUUCCCAGGUUGGACACUCGACGAAAGGCACACCUGCUGCAGCAGGUUCUGACACACCUGAGCCAUACAUUGCCAUCAGAGAACCCUCAGCGAGGUAGCCUUUGUUUACAGUCUAGUUUCUAGAGGGCAGUAGGACCUCUUGCGGUCGCACUAGUGUGGAAUUCUCGGGUGUCAAGG
B8: ENSMUSG00000031028.129|Tub|126:130;202:207 (ssRNA)
RNA: GGGAGUUCUACAGUCCGACGAUCGCUUCGAUAUCCGCAUGCUACCAAAUAUCUGAGUGGAUGGGGAUGAUAGGAGUCAUCCAGUAGACUCCCUACAUCAGGGCUCUCAGCAGCCCCAGCACAACACCUAUGACACACACACAGGAUCUAGGUCACCAUUCAAGUAAUGCAUACCUUCAGGAAGAAUGUCCUCUCUGGGAAGACUCAGCUCCCAUUAUUGCCAGCAUGCCAUGAUCAGUGAGGGCACACACCCAUGCUUAGGGGGAUGGCGCAGGGUGAGGGGAGCAGAGGAUAUUUUAGGGCCCUCUUGCGGUCGCACUAGUGUGGAAUUCUCGGGUGUCAAGG
B9: ENSMUSG00000004113.208|Cacna1b|46:50;236:240 (ssRNA)
RNA: GGGAGUUCUACAGUCCGACGAUCGCUUCGAUAUCCGCAUGCUACAUCGGGUGGAUUGGGUGGGAGCUGCUCAGAGCAGCACGGGGGCUACACACUUAGGGACAUUGACAGUGUCCAUCAGCAUGUCAGAGAAGCAGCUGUAGUGCCCGUGUUUCUCCCUGAGUCAUGGGUUCUGAAGAAGCCAGAGCGGCACAAUGCGUGCUUGCAUGAGGCACUUUCAGCCUUUUUAAAUCUGACUCUCAGGGAUGGGAUGCCUGCCAAGUAGGGUGUAAUCUCUGUACACAUUUUAAAACAACAACAACAACUCUUGCGGUCGCACUAGUGUGGAAUUCUCGGGUGUCAAGG

These binders were tested against TDP-43 (Homo sapiens, UniProt Q13148 1-414) (assay: RNA Bind-n-Seq with designed 260-mer pool; 25 mM Tris-HCl, 150 mM KCl, 3 mM MgCl2, BSA (printed 500 mg/mL), 20 units/mL SUPERase IN; pH not stated; 500 nM RNA pool, 1 h, 4 C; TDP-43 5, 50, 500 nM; high values mean tight binding). Conditions: protein: recombinant; tags: SBP (GST cleaved off with PreScission; pGEX-GST-SBP).
Procedure, shortened: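 Recombinant SBP-tagged TDP-43 at 5, 50 or 500 nM was captured on streptavidin beads, then incubated 1 h at 4 °C with 500 nM of an in vitro-transcribed 260-nt 3′ UTR oligo pool in 25 mM Tris-HCl, 150 mM KCl, 3 mM MgCl2, BSA and SUPERase IN. Bound RNA was washed, eluted with biotin, reverse transcribed, PCR-amplified and sequenced. Binding is R, each oligo's mapped-read-normalized abundance in the bound sample divided by its abundance in input. Duplicates used two independent protein batches.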

Chain of TDP-43 (Q13148 whole entry): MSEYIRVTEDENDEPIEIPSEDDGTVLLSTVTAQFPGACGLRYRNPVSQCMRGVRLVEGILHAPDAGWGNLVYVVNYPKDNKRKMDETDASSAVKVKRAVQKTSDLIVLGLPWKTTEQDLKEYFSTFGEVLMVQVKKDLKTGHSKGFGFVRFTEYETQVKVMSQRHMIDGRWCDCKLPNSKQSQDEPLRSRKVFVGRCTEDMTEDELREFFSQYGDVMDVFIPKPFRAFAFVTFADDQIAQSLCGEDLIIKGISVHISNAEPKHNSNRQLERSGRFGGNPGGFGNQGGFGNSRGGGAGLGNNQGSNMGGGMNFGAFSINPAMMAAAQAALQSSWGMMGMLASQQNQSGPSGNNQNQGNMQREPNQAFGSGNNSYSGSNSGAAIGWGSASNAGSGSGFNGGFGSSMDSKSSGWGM

Binder | binding signal
B1 | 0.391 R (bound/input frequency ratio)
B2 | 0.299 R (bound/input frequency ratio)
B3 | 2.02 R (bound/input frequency ratio)
B4 | 0.0202 R (bound/input frequency ratio)
B5 | 0.353 R (bound/input frequency ratio)
B6 | 0.378 R (bound/input frequency ratio)
B7 | 0.687 R (bound/input frequency ratio)
B8 | 0.668 R (bound/input frequency ratio)
B9 | 0.881 R (bound/input frequency ratio)
